# Experimental data from the antibiotic and cytotoxicity screens of Wong et al. (2023).
# In all, about 39,000 compounds went through this assay and about 500 (1.3%) were called active. Only a selection was taken, and actives are over-represented in it overall.
# Tested on: S. aureus RN4220
# Assay: growth inhibition call (relative growth <= 0.2)
# Conditions: 50 µM
row,SMILES,growth inhibition call
1,COc1cccc(NC(=O)N[C@H]2C=C[C@@H](CC(=O)N3CCN(C)CC3)O[C@@H]2CO)c1,inactive
2,C[C@H](CO)N1C[C@H](C)[C@H](CN(C)S(=O)(=O)c2cn(C)cn2)Oc2ccc(NC(=O)Cc3cn(C)c4ccccc34)cc2C1=O,inactive
3,CCO[C@@H]1OC(C(=O)N2CCOCC2)=C[C@H](c2ccccc2)[C@H]1CCCOC(=O)NCCCCCC(=O)NO,inactive
4,O=C1OC2(c3ccc(O)cc3Oc3cc(O)ccc32)c2ccccc21,inactive
5,c1ccc(Nc2nc(-c3ccccc3)nc3ccccc23)cc1,inactive
6,CC1(C)S[C@@H]2[C@H](NC(=O)[C@H](N)c3ccc(O)cc3)C(=O)N2[C@H]1C(=O)O,active
7,Cc1noc(C)c1S(=O)(=O)Nc1cccc2c1O[C@@H](CN(C)S(=O)(=O)c1cccs1)[C@@H](C)CN([C@H](C)CO)C2=O,inactive
8,COc1ccc(NC(=O)N(C)C[C@@H]2OCCCC[C@H](C)Oc3ccc(NC(=O)c4ccncc4)cc3C(=O)N([C@H](C)CO)C[C@@H]2C)cc1,inactive
9,NC(CO)C(=O)O (stereo unspecified),inactive
10,CCN(CC)C(C)CN1c2ccccc2Sc2ccccc21.Cl (stereo unspecified),inactive
11,C[C@H]1CN([C@@H](C)CO)C(=O)c2cc(NC(=O)NC3CCCCC3)ccc2O[C@H]1CN(C)C(=O)Nc1cccc2ccccc12,inactive
12,CCOC(=O)[C@H]1C/C=C/C[C@H](C(=O)OCC)C(=O)O[C@H]2[C@@H](OC)O[C@H](CO)[C@@H](OC(=O)Nc3ccc(Br)cc3)[C@@H]2OC1=O,inactive
13,CC(C)NC(=O)N(C)C[C@@H]1Oc2ccc(NS(=O)(=O)c3cccs3)cc2CC(=O)N([C@@H](C)CO)C[C@@H]1C,inactive
14,CCCN(C)C[C@H]1OCCCC[C@@H](C)Oc2ccc(NC(=O)Nc3ccc(F)cc3)cc2C(=O)N([C@@H](C)CO)C[C@H]1C,active
15,C[C@@H]1CN([C@@H](C)CO)S(=O)(=O)c2ccc(C#Cc3ccc(F)cc3)cc2O[C@@H]1CN(C)C(=O)CN(C)C,inactive
16,Cn1cnc(CCNC(=O)C[C@H]2CC[C@@H]3[C@H](COC[C@H](O)CN3C(=O)Nc3ccc(C(F)(F)F)cc3)O2)c1,active
17,COc1c(C)c2c(c(O)c1CC=C(C)CCC(=O)O)C(=O)OC2,inactive
18,COc1ccc([Si](C)(C)[C@H]2[C@H](CC(=O)N3CCC[C@H]3CO)O[C@@]3(C(=O)N(Cc4ccc(N5CCCCC5=O)cc4)c4ccccc43)[C@@H]2C)cc1,inactive

row,SMILES,growth inhibition call
1,COc1ccc2c3c([nH]c2c1)[C@@H](CO)N(C[C@]13CCN(CC1)C(=O)NC(C)C)C(=O)CN1CCOCC1,inactive
2,O=C(O)CN(CCc1ccccc1)CC(=O)O,inactive
3,CN[C@H](CC(C)C)C(=O)N[C@H]1C(=O)N[C@@H](CC(N)=O)C(=O)N[C@H]2C(=O)N[C@H]3C(=O)N[C@H](C(=O)N[C@H](C(=O)O)c4cc(O)cc(O)c4-c4cc3ccc4O)[C@H](O)c3ccc(c(Cl)c3)Oc3cc2cc(c3O[C@@H]2O[C@H](CO)[C@@H](O)[C@H](O)[C@H]2O[C@H]2C[C@](C)(N)[C@H](O)[C@H](C)O2)Oc2ccc(cc2Cl)[C@H]1O,active
4,O=C1O[C@H](CO)[C@@H](O)[C@H](O)[C@H]1O,inactive
5,C[C@@H]1CN([C@H](C)CO)S(=O)(=O)c2ccc(C#Cc3ccc(F)cc3)cc2O[C@@H]1CN(C)C(=O)CN(C)C,inactive
6,CN(C)c1ccc(O)c2c1C[C@@H]1C[C@@H]3[C@@H](N(C)C)C(=O)C(C(N)=O)=C(O)[C@]3(O)C(=O)[C@H]1C2=O,inactive
7,COC(=O)[C@H]1CCc2nc[nH]c2C1,inactive
8,CC(C)C1=CC2=CC[C@H]3[C@](C)(CO)CCC[C@]3(C)[C@@H]2CC1,inactive
9,CCCCCC=CCCC(=O)NC1C(Oc2c3cc4cc2Oc2ccc(cc2Cl)C(OC2OC(CO)C(O)C(O)C2NC(C)=O)C2NC(=O)C(NC(=O)C4NC(=O)C4NC(=O)C(Cc5ccc(c(Cl)c5)O3)NC(=O)C(N)c3ccc(O)c(c3)Oc3cc(O)cc4c3)c3ccc(O)c(c3)-c3c(OC4OC(CO)C(O)C(O)C4O)cc(O)cc3C(C(=O)O)NC2=O)OC(CO)C(O)C1O (stereo unspecified) [TEICOPLANIN [A(2-1) shown]],active
10,C[C@H]1CC[C@@H]2N(C1)C[C@@H]1[C@H]([C@@H](O)[C@H](O)[C@]3(O)[C@H]1C[C@@]14O[C@]5(O)[C@@H](C[C@@H](O)[C@@H]31)[C@]4(C)CC[C@@H]5O)[C@]2(C)O,inactive
11,C[C@H]1CN([C@@H](C)CO)C(=O)c2ccccc2-c2ccccc2CO[C@H]1CN(C)Cc1ccccc1C(F)(F)F,inactive
12,C[C@H](O)C#Cc1cnc2c(c1)C(=O)N([C@H](C)CO)C[C@H](C)[C@@H](CN(C)C(=O)Nc1ccc(C(F)(F)F)cc1)O2,inactive
13,COc1ccc(-c2ccc3cc(C(=O)O)ccc3c2)cc1C12CC3CC(CC(C3)C1)C2,inactive
14,Cc1ccc(-c2c[nH]c(=S)[nH]2)cc1,inactive
15,C[C@H](CO)N1C[C@H](C)[C@H](CN(C)S(=O)(=O)c2cccc(F)c2)Oc2ncc(C#CCN(C)C)cc2C1=O,inactive
16,Cc1noc(C)c1NC(=O)Nc1ccc2c(c1)C(=O)N([C@H](C)CO)C[C@@H](C)[C@H](CN(C)C(=O)Nc1cccc3ccccc13)O2,inactive
17,C[C@H]1CN([C@@H](C)CO)C(=O)c2cc(NC(=O)Nc3ccc(C(F)(F)F)cc3)ccc2O[C@H]1CN(C)Cc1ccccc1,active
18,C[C@@H]1CCCCO[C@H](CN(C)C(=O)Nc2ccc(C(F)(F)F)cc2)[C@@H](C)CN([C@H](C)CO)C(=O)c2cc(NS(=O)(=O)c3cn(C)cn3)ccc2O1,inactive
